KDM5B inh: Primary screen for KDM5B Histone Demethylases FDH-coupled qHTS; actives 2.6% (n = 220,000); KDM5B demethylase, FDH-coupled NADH fluorescence (FDH is formaldehyde dehydrogenase); Potency, µM (highest dose often 57.7 µM), hits mostly inhibitors; Lysine-specific demethylase 5B (Homo sapiens), Q9UGL1; active = well fitted inhibition curve with a large enough effect; note: nearly all actives have a fitted effect of over 70% in size
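Here, H3K4me3 peptide (12.5 µM in substrate mix) is demethylated by KDM5BΔAP, 200 nM final, after 10 min compound exposure. Formaldehyde product is coupled through FDH (0.25 U/mL in mix) to NADH fluorescence; 30-min ΔRFU feeds dose-response curves.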
A number is an active result; i = inactive. This excerpt belongs to a sample that is enriched for hits.

SMILES | KDM5B inh
COc1nccnc1NC1CCN(C(=O)Cc2ccsc2)CC1 | 31.6µM
Cc1ccn(CC(=O)N[C@@H]2CN(c3ccncn3)C[C@H]2CN(C)C)n1 | i
Cc1cccc(-n2c(SCC(=O)N3CCCCC3)nc3ccccc3c2=O)n1 | i
O=C(Nc1ccc(F)cc1F)C1(CCO)CCN(c2ncccn2)C1 (stereo not drawn) | 25µM
O=C(c1cc[nH]c(=O)c1)N1CC(F)(F)C[C@H]1c1nc(C2CC2)no1 | 28µM
COc1cccc(-c2cnc3n[nH]c(-c4ccccc4)c3n2)c1 | 35µM
COc1cc(OC)cc(C(=O)NCc2ccc(-c3nc4ncccc4o3)cc2)c1 | i
CCN1CC(c2ccccc2)CC2(CCN(S(=O)(=O)N(C)C)CC2)C1 (stereo not drawn) | i
CCOc1ccc(S(=O)(=O)N(C)CC(=O)N2CCOCC2)cc1C | i
O=C(Nc1cc(F)cc(F)c1)N1CCCC2(C1)Nc1cccnc1NC2=NC1CCCC1 (stereo not drawn) | 14µM
COc1ccc(N(Cc2cc3cc(OC)ccc3[nH]c2=O)C(=O)c2cccc(Cl)c2)cc1 | i
CC(C)(C)c1nc(C(=O)N2CCN(c3ncccn3)CC2)n2ccncc12 | 79µM
CNC(=O)NCCc1ncc(C)n1C1CCCCCCC1 | i
Cc1ccc(NC(=O)CCNc2c(C)nc3cnccn23)c(F)c1 | 25.1µM
O=C(CSc1nc2ccccc2s1)Nc1c(F)cccc1F | i
C#CCNC(=O)c1nc(-c2cccc(C(F)(F)F)c2)c2ccccn12 | i
NC(=O)C1CCN([C@H]2[C@@H]3OC[C@@H](O3)[C@@H](NCc3ccccc3)[C@@H]2O)CC1 | i
COc1ccc(-c2cc(N3CCCC(NC(=O)c4cccc(OC)c4OC)C3)n[nH]2)cc1 (stereo not drawn) | i
COc1ccc(F)cc1S(=O)(=O)N1CCn2c(nn(C)c2=O)C1 | i
CCOc1ccccc1-c1noc(-c2nnn3c2COC(c2cccc(OC)c2)C3)n1 (stereo not drawn) | i
COc1ccc(-c2nc(-c3c(C)noc3C)cc3c2cc(C)n3C)cn1 | 35µM
COCCn1c(C)cnc1CC1CCN(S(=O)(=O)c2cccc(OC)c2)C1 (stereo not drawn) | i
COc1ccc(NC(=O)N2CCCC(c3noc(COc4ccccc4F)n3)C2)c(C)c1 (stereo not drawn) | i
Cc1cc(C)c2nc(N3CCC(C(=O)NCc4ccccc4C)CC3)sc2c1 | i
CCOC(=O)C1=C(COC(=O)c2oc3c(F)cccc3c2C)NC(=O)NC1C (stereo not drawn) | i
SMILES | KDM5B inh
COc1ccc(CNC(=O)Cn2cccc2-c2nc(-c3ccc4c(c3)OCO4)no2)cc1OC | i
CCc1ccc2nc(-c3ccncc3)cc(C(=O)O)c2c1 | i
N#Cc1nc(-c2ccco2)oc1N1CCN(CC(=O)Nc2ccccc2Br)CC1 | i
CC(Oc1ccccc1)C(=O)NCCc1noc(-c2ccncc2)n1 (stereo not drawn) | i
CCCCCCn1c(N2CCN(CC(=O)OC)CC2)nc2c1c(=O)[nH]c(=O)n2C | i
CC(C(=O)NCc1ccco1)N1CCN(CC(=O)NC2CC2)CC1 (stereo not drawn) | i
CC(NC(=O)c1ccc2c(c1)NC(=O)CS2)c1ccc2c(c1)OCO2 (stereo not drawn) | i
COc1ccc(-c2cc(N3CCCC(NC(=O)c4cccc5[nH]ccc45)C3)n[nH]2)cc1 (stereo not drawn) | 25µM
Cc1nn2c(c1-c1ccccc1C(N)=O)N(C(=O)c1ccccc1)CCC2 | i
CCCCCC(=O)N1CC[C@@H](CC(=O)N(C)CCC#N)[C@@H](CC)C1 | i
O=C(NCCc1noc(-c2ccccc2)n1)C1NCCc2[nH]cnc21 (stereo not drawn) | 35µM
COc1ccc(C(=O)N2CCCN(c3cc(-c4ccccc4)[nH]n3)CC2)cc1F | i
CCOc1ccc(OCC)c(C(=O)Nc2cc(C)ccn2)c1 | i
Fc1ccc(-c2noc([C@@H]3Cc4nc[nH]c4CN3Cc3cccs3)n2)cc1Cl | i
O=C(c1ccc2nccn2c1)N1CCCCC1 | i
COc1nc2c(c(=O)n(C)c(=O)n2C)n1Cc1ccc(Cl)cc1Cl | i
COc1ccc(-c2nc3c([nH]2)CC(C)(C)CNC3=O)cc1OC | 32µM
Cc1cc(SCC(=O)NC2CCS(=O)(=O)C2)nc2c(C)cccc12 (stereo not drawn) | i
FC(F)(F)c1cccc(-c2noc(CSc3nc4ccccc4o3)n2)c1 | i
Cc1noc(-c2cn(C3CCCN(C(=O)c4cccc5[nH]ccc45)C3)nn2)n1 (stereo not drawn) | 20µM
O=C(c1ccc2c(c1)OCO2)N1C[C@@H](CO)[C@H](c2nc(C3CC3)no2)C1 | i
Cc1ccc2nc([C@H]3CCN(C(=O)Nc4ccccc4)C3)[nH]c2c1 | i
O=c1c2c(nc3nc(NCc4c(Cl)cccc4Cl)[nH]n13)CCC2 | i
O=C(O)CCC(=O)N[C@H]1CCN2C(=O)c3cc(-c4ccc5c(c4)OCO5)ccc3NC(=O)[C@H]12 | i
N#CCC(=O)Nc1ccc(N2CCOCC2)cc1 | i
SMILES | KDM5B inh
CCN1CCC(CNCc2cccs2)C1 (stereo not drawn) | i
Cc1ccc(-c2nc(C(=O)N3CCN(c4ccc(C)cc4C)CC3)no2)cc1 | i
Cc1nccn1-c1ccc(CNC(=O)C(c2ccc(F)cc2)N(C)C)cc1 (stereo not drawn) | i
Cn1c(=O)c2c(ncn2CCC(=O)Nc2ccc(Cl)c(Cl)c2)n(C)c1=O | i
O=C(NC1CC1)C1(c2ccc(Cl)cc2)CC1 | i
CC(C#N)(NC(=O)CSc1ccccn1)C1CC1 (stereo not drawn) | i
CN(C)C[C@@H]1CN(c2ncccn2)C[C@H]1NC(=O)Cc1ccccc1F | 32µM
CS(=O)(=O)N(Cc1cccnc1)C1CN(C(=O)c2c[nH]c3ccccc23)C1 | i
CN(C)CCOCC1(C)COc2ccc(C(=O)NCc3ccc(F)cc3)cc2N1 (stereo not drawn) | 39.8µM
CC1C(OC(=O)c2ccc(CS(C)(=O)=O)cc2)CC2CC1C2(C)C (stereo not drawn) | i
COCCN1C(=O)c2cccn2CC1CNC(=O)Cc1cccc(F)c1 (stereo not drawn) | i
COc1ccc(-c2cc(C(=O)N3CCOC(C)C3)c3ccccc3n2)cc1OC (stereo not drawn) | i
CSCC(=O)N[C@H]1CCN2C(=O)c3cc(-c4cccc(C)c4C)ccc3NC(=O)[C@H]12 | i
Cn1nccc1-c1cc2c(ccn2C)c(C(=O)NCCc2cnc[nH]2)n1 | i
Cc1ccc(S(=O)(=O)N2CCN(C(=O)C(CC(C)C)NC(N)=O)CC2)cc1 (stereo not drawn) | i
c1ccc(-n2cc(CN3CCC(N4CCSCC4)CC3)nn2)cc1 | i
O=C(Nc1cccc(F)c1)N1Cc2[nH]cnc2C[C@H]1c1nc(-c2ccc(Cl)cc2)no1 | i
O=C(OCc1nc(-c2cccc(Cl)c2)no1)c1ccccn1 | i
Cc1cc(NC(=O)COC(=O)c2cc3ccccc3o2)no1 | i
O=C(CCn1ccc2ccccc21)N1CCN(S(=O)(=O)c2cccc(F)c2)CC1 | i
O=S(=O)(c1ccccc1)N1CCN(Cc2cccc3cccnc23)CC1 | i
O=C(NCCCc1ccccc1)c1cc2n(n1)CC(c1ccc3c(c1)OCO3)OC2 (stereo not drawn) | i
CCCn1nc(C(=O)Nc2ccn(C)n2)c2ccccc2c1=O | i

Screens (PubChem)
